Screening results (PubChem BioAssay)
KCNH2 3.1 inh: KCNH2 3.1 (human) potassium channel inhibition; 340,000 tested, 0.95% active; U2OS KCNH2 3.1, thallium flux FluxOr; active compounds read low; activity change, % (tested at about 1.8 µM); AID 720553;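 active = maximum activity change below -70%; inconclusive = maximum activity change from -70% to -50%; inactive = maximum activity change above -50%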;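 also: thallium influx rate constant from kinetic fluorescence after stimulation buffer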
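We transduce U2OS cells with the mutant 3.1 virus, culture them overnight, load FluxOr with Red40 quencher for 45 min, then add stimulation buffer and read kinetically for 2 min to derive a normalized rate constant.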
KB-3-1 tox: KB-3-1 parental cell cytotoxicity; KB-3-1 viability, CellTiter-Glo ATP luminescence, 72 h; Potency, µM (highest dose often 46.1 µM), hits mostly cytotoxic; 400,000 tested, 1.4% active; AID 1347075; also: nearly all actives have a fitted effect of over 60% in size
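Screening of KB-3-1 cells (DMEM, 10% FBS, phenol-red free) ran from lowest to highest compound concentration; after 72 h at 37 °C viability was read luminescently and curves fitted.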
SW480 rerep: DNA re-replication induction in SW480 cells; SW480 DNA re-replication, Hoechst DNA content imaging, 48 h; Potency, µM (titrated, usually from 46.1 µM), hits mostly activators; 340,000 tested, 1.8% active; AID 624297; also: nearly all actives have a fitted effect of over 55% in size
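Cells (250 per well) received 23 nL compound or DMSO by pin tool and were kept 48 hr at 37 C, 5% CO2. Nuclei were then stained with Hoechst for 40 min and scanned for DNA content.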
hERG WT inh: KCNH2 (human, wildtype) channel inhibition | U2OS, BacMam KCNH2, thallium flux FluxOr; active compounds read low | Q12809 | 340,000 tested, 0.37% active | activity change, % at 1.84 µM;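 active = maximum activity change below -70%; inconclusive = maximum activity change between -70% and -50%; inactive = maximum activity change above -50%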
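U2OS cells transduced with wild-type KCNH2 virus are loaded with FluxOr dye for 45 min, and thallium flux is measured in kinetic reads before and after stimulation buffer. Rate constants are normalized to DMSO controls.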
KB-V1 MDR tox: KB-V1 MDR subline cytotoxicity | Potency, µM (top dose mostly 46.1 µM), actives largely listed as cytotoxic | 400,000 tested, 3.4% active | KB-V1 MDR cells viability, CellTiter-Glo, 72 h; also: nearly all actives have a fitted effect of over 60% in size
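In this primary screen, KB-V1 cells overexpressing P-gp are incubated with library compounds (lowest to highest concentration) for 72 h at 37 degrees C before a luminescent ATP viability read.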
MCF10A rerep: induces DNA re-replication in MCF 10a normal breast cells | AID 624296 | Potency, µM (series often up to 46.1 µM), hits mostly activators | MCF 10A DNA re-replication, Hoechst nuclear intensity, 48 h | 350,000 tested, 2.9% active; also: nearly all actives have a fitted effect of over 50% in size
Hits are given with their value; – = inactive; ? = inconclusive; · = no result given; [ ] = dose if it differs, or a comment. Rows were chosen to be rich in hits. Some 7.6% of all compounds tested hit in one or more screens of this group. Unless noted, calls follow the shape of the dose curve; as a rule, active = well fitted curve in the direction sought with a large enough effect; inconclusive = small, poorly fitted or top-dose-only effect, or another doubt; inactive = no such curve, though single readings can be large; an effect the other way counts as inactive or inconclusive.

SMILES	KCNH2 3.1 inh	KB-3-1 tox	SW480 rerep	hERG WT inh	KB-V1 MDR tox	MCF10A rerep
O=C(Nc1cccc(O)c1)c1ccc(Br)c(S(=O)(=O)N2CCCCC2)c1	-92	–	–	–	–	–
C=CCOc1cccc(C2C(C(=O)c3cc4ccccc4o3)=C(O)C(=O)N2c2cc(C)on2)c1 (stereo unspecified)	–	–	?	–	–	20.6µM
CC(C)NC(=O)NC(=O)COc1ccc(Br)cc1Br	–	–	–	–	?	23µM
COc1ccc(CCn2c(=N)c(C(=O)NCC3CCCO3)cc3c(=O)n4cccc(C)c4nc32)cc1 (stereo unspecified)	?	?	5.8µM	–	?	2.9µM
CCOC(=O)N1CCN(C(=O)c2ccc3nc(SCc4ccc(F)cc4)n(C)c3c2)CC1	–	–	–[9.22 µM]	–	9.2µM	–
NNC(=O)c1cc2c(ccc3ccccc32)o1	–	–	?	–	?	?
COc1ccc(C(=O)CCS(=O)(=O)c2ccc(C)cc2)cc1OC	–	–	5.17µM	–	–	?
C=CCNC(=S)Nc1ccc(C)c(S(=O)(=O)N2CCCCC2)c1	–	–	–	–	?	–
Cc1ccc(C)c(S(=O)(=O)N2CCN(C(=O)CCNS(=O)(=O)c3ccc(C)c(C)c3)CC2)c1	–	?	–	–	2.9µM	–
CCc1ccc(OCC(=O)Nc2cccc3c2CCCC3)cc1	–	–	7.3µM	·	–	–
Cc1cc(C)cc(-n2c(C)cc(/C=C3\C(=N)N4N=C(CC(C)C)SC4=NC3=O)c2C)c1	–	?	–	–	20.6µM	18.4µM
COc1nc(-c2ccccc2)c2cc(C)ccc2n1	–	–	–	–	?	–
N#Cc1c(-c2ccccc2)[nH]c(=O)[nH]c1=O	–	–	–	–	–	–
CCc1nnc(SCC(=O)Nc2ccccc2Cl)nc1CC	–	–	–	–	?	?
CC(=O)c1c(C)oc2ccc(NS(=O)(=O)c3ccc(C)cc3)cc12	–	–	–	–	?	–
Cc1ccc2cc(CN(CCCN3CCOCC3)C(c3nnnn3Cc3ccco3)C(C)C)c(=O)[nH]c2c1C (stereo unspecified)	–	–	20.6µM	–	–	?
CCOc1ccc(NC(=S)NC23CN4CN(CN(C4)C2)C3)cc1	–	–	–	–	–	–
CCc1ccc(C(O)c2ncc(-c3ccc(Cl)cc3)[nH]2)cc1 (stereo unspecified)	·	–	·	·	–	·
CCC(C)n1c(=N)c(C(=O)NC2CCCC2)cc2c(=O)n3ccccc3nc21 (stereo unspecified)	·	–	·	·	–	·
Cc1ccc(NC(=O)CSCC(=O)NNC(=O)c2ccoc2C)cc1	–	–	–	–	–	–
CC[C@]12c3[nH]c4ccc(Cl)cc4c3CCN1C(=O)[C@@H](CC(=O)NCCC1=CCCCC1)C[C@@H]2C(=O)N1CCN(C(=O)c2ccco2)CC1	–	–	–	–	–	?
Cc1cc(N2C(=O)C3C4c5ccccc5C(c5ccccc54)C3C2=O)no1 (stereo unspecified)	–	–	–	–	8.2µM	?
CCCCn1c(N)c(-c2nc3ccccc3s2)c2c([N+](=O)[O-])nn(CC)c(=O)c21	–	–	–	–	?	?
CCc1nn(C(C)C(=O)N2CCN(c3ccc(OC)cc3)CC2)c(=O)c2cc3occc3n12 (stereo unspecified)	–	9.2µM	?	–	–	?
O=C(O)C1=C[C@@H](c2ccc(C(F)(F)F)cc2)C[C@@H](OCc2ccc(CO)cc2)O1	–	–	–	–	18µM	–
SMILES	KCNH2 3.1 inh	KB-3-1 tox	SW480 rerep	hERG WT inh	KB-V1 MDR tox	MCF10A rerep
O=c1n(-c2ccccc2)c(=O)n2n1CCCC2	–	–	16µM	–	–	?
Cc1[nH]c2ccccc2c1C(=O)C(=O)NCc1ccco1	–	–	–	–	–	–
COc1ccc(S(=O)(=O)N(C)C)cc1NC(=O)CCNC(=O)c1ccccc1OC	–	–	–	–	–	–
COc1cccc(CCNC(=O)CCCC(=O)c2ccccc2)c1	–	–	–	–	–	–
COc1ccc(NC(=O)N2c3ccccc3C(C)=CC2(C)C)cc1	–	–	–	–	–	–
COc1ccc(N2CCN(C(c3ccccc3)c3nnc(-c4ccccc4Cl)o3)CC2)cc1 (stereo unspecified)	·	–	·	·	–	·
COc1cc(NC(=O)Cn2ncc(Cl)c(Cl)c2=O)c(C)cc1[N+](=O)[O-]	–	–	?	–	–	3.7µM
Cc1c(CN2CCCC(C(=O)Nc3cccc(-n4cccn4)c3)C2)cnn1C (stereo unspecified)	–	–	?	–	–	?
COc1cccc(NC2=Nc3cccc4cccc2c34)c1	–	–	–	–	13µM	–
CCC(C(=O)NC1CCCC1)n1c2ccccc2c2nc(=O)cc(C)n21 (stereo unspecified)	–	–	–	–	–	–
CCOc1ccc2oc(C(=O)N3CCN(Cc4ccccc4)CC3)c(C)c2c1	–	–	–	–	–	21µM
CC1=C(C(=O)Nc2ccccc2C)C(c2cccs2)NC(=S)N1 (stereo unspecified)	–	–	–	–	–	–
CCOC(=O)C1=C(C)NC(C)=C(C(=O)OCC)C1c1cccs1	–	–	–	–	?	–
CCN(CC)C1Oc2cc3c(cc2C(c2cc(OC)c(OC)c(OC)c2)C1C)OCO3 (stereo unspecified)	–	1.16µM	?	–	?	1.46µM
CC(C)CNS(=O)(=O)c1ccccc1C(=O)N1CCCCC1	–	–	–	–	14.6µM	–
Cc1c(NC(=O)c2ccco2)cccc1C(=O)NN1C(=O)c2ccccc2C1=O	–	–	–	–	–	–
Cc1oc2c(O)c(O)ccc2c(=O)c1-c1cnn(-c2ccccc2)c1	–	–	?	–	3.7µM	–
Cc1ccccc1CNC(=O)C(=O)NCCC1CCCCN1S(=O)(=O)c1ccccc1 (stereo unspecified)	–	?	–	–	6.5µM	–
CCN1C(=O)CC(C(=O)Nc2ccc(F)cc2)SC1=Nc1cccc(OC)c1 (stereo unspecified)	–	?	–	–	18µM	–
CCN(CC)CCCNc1nc2cc(OC)c(OC)cc2c2nc(-c3ccccc3)nn12	–	23.1µM	?	–	16.4µM	?
O=c1oc2c(CN3CCN(CCO)CC3)c(O)ccc2cc1-c1ccccn1	–	–	6.51µM	–	?	8.2µM
